From PubChem BioAssay
FBA Mtb inh: Mtb fructose-bisphosphate aldolase inhibition. P9WQA3. purified M. tuberculosis FBA, fluorescence read-out. inhibition, % at 1 µM. 360,000 tested, 2.3% active. AID 588726
Target sequence (P9WQA3 whole entry, looked up): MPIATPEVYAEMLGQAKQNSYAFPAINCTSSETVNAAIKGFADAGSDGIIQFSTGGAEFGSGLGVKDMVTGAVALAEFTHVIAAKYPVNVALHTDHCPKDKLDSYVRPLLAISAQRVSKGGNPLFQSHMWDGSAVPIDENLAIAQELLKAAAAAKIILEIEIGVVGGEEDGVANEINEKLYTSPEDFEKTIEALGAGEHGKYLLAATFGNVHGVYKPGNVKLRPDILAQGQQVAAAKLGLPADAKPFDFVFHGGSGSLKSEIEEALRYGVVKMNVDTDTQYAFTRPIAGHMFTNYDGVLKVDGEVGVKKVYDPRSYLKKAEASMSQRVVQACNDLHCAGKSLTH
Rv3671c protease: inhibitors of M. tuberculosis serine protease Rv3671c; P9WHR9; inhibition, % at 5.96 µM; 320,000 tested, 0.048% active; AID 2606; in the data active = inhibition above about 38%;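 also: extracellular domain of Rv3671c used as enzyme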
Target sequence (P9WHR9 whole entry, looked up, the tested form may be a part): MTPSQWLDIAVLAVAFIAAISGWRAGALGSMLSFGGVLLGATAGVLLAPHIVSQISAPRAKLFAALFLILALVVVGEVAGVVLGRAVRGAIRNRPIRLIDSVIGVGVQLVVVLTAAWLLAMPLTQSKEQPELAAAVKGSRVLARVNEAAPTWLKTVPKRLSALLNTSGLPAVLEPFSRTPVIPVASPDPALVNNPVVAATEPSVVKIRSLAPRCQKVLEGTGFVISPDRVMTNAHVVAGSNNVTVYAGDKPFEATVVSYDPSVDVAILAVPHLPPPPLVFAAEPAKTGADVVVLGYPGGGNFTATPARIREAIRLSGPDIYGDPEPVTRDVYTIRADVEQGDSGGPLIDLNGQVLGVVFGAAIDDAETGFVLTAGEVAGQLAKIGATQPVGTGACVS
UGM FP inh: inhibitors of M. tuberculosis UDP-galactopyranose mutase | purified UGM, fluorescence polarization probe displacement | P9WIQ1 | inhibition, % at 10 µM | 320,000 tested, 0.06% active | AID 504406; in the data active = inhibition above about 10%, passing the limit was not always enough; inconclusive = no clear call, values can overlap the other calls
Mtb betalactam: beta-lactam sensitization of Mtb H37Rv | M. tuberculosis H37Rv growth with meropenem, percent inhibition | inhibition, % at 25 µM | 330,000 tested, 0.27% active; call rule not given here;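 also: growth measured after seven days incubation then overnight dye step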
GDH-TPI counter-1: GDH-TPI coupled enzyme inhibition counter-screen; GDH-TPI coupled enzyme counterscreen, NADH absorbance; inhibition, % at 4.8 µM; 360,000 tested, 1.2% active; in the data active = inhibition above about 30%
RecA splice inh: Mtb RecA intein splicing inhibition; cell-free RecA intein splicing, fluorescence; P9WHJ3; inhibition, % (no concentration beside the values); 290,000 tested, 0.75% active; in the data active = inhibition above about 30%; inconclusive = no clear call, values can overlap the other calls
Mtb FBA confirm: Mtb FBA inhibition, confirmed; shares compounds with FBA Mtb inh; purified M. tuberculosis FBA, fluorescence read-out; inhibition, % at 1 µM; 5,600 tested, 78% active
GDH-TPI counter-2: counter-screen for M. tuberculosis FBA inhibitors: GDH-TPI coupled enzyme inhibition. shares compounds with FBA Mtb inh. GDH-TPI coupled enzyme counterscreen, fluorescence. inhibition, % at 1 µM. 5,600 tested, 81% active. AID 652141; in the data active = inhibition above about 10%
GDH-TPI DR: inhibits GDH-TPI coupling enzymes in dose response; shares compounds with FBA Mtb inh; AID 652145; 170 tested, 79% active; GDH-TPI coupled enzyme assay, fluorescence, artifact counterscreen; IC50, µM; call rule not given here
Of the large screens only hits and unclear results are named; the others gave an inactive call (follow-up assays come after a bar, where shown). Shown are actives, neighbours in structure and some others; about 4% of the full set was active somewhere. Rule as the data show it, unless noted: active = inhibition above about 27%; inactive = the rest.

COc1ccc(-c2cc(C(=O)N3CCCCC3)c3ccccc3n2)cc1OC	Mtb betalactam inconclusive
Cc1c(SCCO)c(=O)[nH]c2cc3c(cc12)OCO3	FBA Mtb inh 35 (no result: RecA splice inh) | Mtb FBA confirm 127 | GDH-TPI counter-2 120
CCN(C(=O)COC(=O)/C(C#N)=C/c1ccc(OC)cc1)C1CCS(=O)(=O)C1 (stereo unspecified)	none
COc1ccc(-c2coc3cc(O)ccc3c2=O)cc1OC	none
CCCOC(=O)c1ccc(Oc2coc3c(CN(CC)CC)c(O)ccc3c2=O)cc1	FBA Mtb inh 55 | Mtb FBA confirm inactive | GDH-TPI counter-2 12
Cc1c2ccncc2cc2c1[nH]c1ccccc12	none (no result: Rv3671c protease, UGM FP inh, Mtb betalactam, RecA splice inh)
COc1cc(CC(=O)OCC(=O)NCC(C)C)cc(OC)c1OC	none (no result: RecA splice inh)
Cc1noc(C(=O)Nc2ccc(Cl)cc2)c1Cl	none (no result: FBA Mtb inh, GDH-TPI counter-1)
Oc1ccc2ccccc2c1-c1sc(Nc2ccccc2)n[n+]1-c1ccc(F)cc1	none
CC(C)(C)c1ccc(-c2nc(C#N)c(NCCCn3ccnc3)o2)cc1	FBA Mtb inh 39.8 (no result: RecA splice inh) | Mtb FBA confirm 107.5 | GDH-TPI counter-2 103.1
Cc1cc(OCC(=O)NCC2CCC(C(=O)O)CC2)c2c(C)c(Cc3ccccc3)c(=O)oc2c1 (stereo unspecified)	none
COc1cccc(/C=N/NC(=O)CC2C(=O)NN=C2C)c1OC (stereo unspecified)	none
O=C(NCc1ccco1)/C(=C\c1ccco1)NC(=O)c1ccco1	none (no result: UGM FP inh)
Cc1ccc(-c2cc3cccc[n+]3cc2-c2ccc(C)cc2)cc1	FBA Mtb inh 40.4 | Mtb FBA confirm 125.5 | GDH-TPI counter-2 97.8
C=C(C)CNC(=S)N/N=C/c1ccc(N2CCOCC2)cc1	FBA Mtb inh 53.3, GDH-TPI counter-1 41.7 | Mtb FBA confirm 52.8 | GDH-TPI counter-2 51.9
Cc1ccc(-c2nc3ccccc3n3nnnc23)cc1	none (no result: Rv3671c protease, UGM FP inh, Mtb betalactam)
COc1cc2c(cc1O)CC1c3c(cc(O)c(OC)c3-2)CCN1C (stereo unspecified)	FBA Mtb inh 27 | Mtb FBA confirm 101 | GDH-TPI counter-2 95
O=C1N=C(N2CCOCC2)S/C1=C\c1ccncc1	none
CCCCN1C(=O)C(=O)N(CC(=O)Nc2ccccc2C(=O)OCC)C1=O	none
Cc1ccc(/C=C/C(=O)Nc2cc(S(N)(=O)=O)ccc2O)cc1	none
CCCn1c(-c2ccc(OC)cc2)nc2c(=O)n(C)c(=O)[nH]c21	FBA Mtb inh 70.7 | Mtb FBA confirm inactive | GDH-TPI counter-2 inactive
COc1ccc2[nH]c(-c3ccc(C)cc3)cc(=O)c2c1	FBA Mtb inh 44.2 | Mtb FBA confirm active | GDH-TPI counter-2 165.2
COc1ccc(-c2nc3n(c2C)Cc2ccccc2-3)cc1	FBA Mtb inh 111 | Mtb FBA confirm 101 | GDH-TPI counter-2 93
O=C(O)c1ccc(Nc2c3ccccc3nc3ccccc23)cc1	FBA Mtb inh 98 | Mtb FBA confirm active | GDH-TPI counter-2 active
CC1CN(C(=O)COC(=O)CSc2ccc([N+](=O)[O-])cc2)CC(C)O1 (stereo unspecified)	none (no result: Rv3671c protease, UGM FP inh, Mtb betalactam, RecA splice inh)
CC1=C(C#N)C(c2cccnc2)C2=C(CC(c3ccc(Cl)cc3)CC2=O)N1 (stereo unspecified)	FBA Mtb inh 70.2 | Mtb FBA confirm inactive | GDH-TPI counter-2 inactive
COc1cc(-c2nc(-c3ccccc3)c(-c3ccc(F)cc3)[nH]2)cc2c1OCO2	FBA Mtb inh 31 | Mtb FBA confirm 103 | GDH-TPI counter-2 71
COc1ccc(-c2cc(C(=O)N3CCN(c4ccc(F)cc4)CC3)no2)cc1OC	none
C[C@@H]1CC=C[C@H]2[C@H]1C(=O)N(Cc1ccccc1)[C@H]2c1ccc(F)c(/C=C/c2ccccc2)c1	none
C/C(CC(=O)Nc1ccccn1)=N\NC(=O)c1ccccc1O	none
Cc1cc(OCC(=O)Nc2ccc(CN3CCOCC3)cc2)c2c(C)cc(=O)oc2c1	FBA Mtb inh 77.5 | Mtb FBA confirm 51.5 | GDH-TPI counter-2 33.5
CCN(CC)CCNC(=O)Cn1c(-c2ccccn2)nc2ccccc21	FBA Mtb inh 36.8 | Mtb FBA confirm 145.0 | GDH-TPI counter-2 121.2
COc1ccc(C2/C(=C(/O)c3ccc(F)cc3)C(=O)C(=O)N2CCCN2CCOCC2)cc1OC (stereo unspecified)	none
COC(=O)/C=C1\SC(=NC(=O)c2cccc(Cl)c2)NC1=O	none (no result: UGM FP inh)
CC[C@@H](C)[C@H](NC(=O)CNC(=O)Cc1c(C)c2c(cc(C)c3c(C)coc32)oc1=O)C(=O)O	FBA Mtb inh 82 | Mtb FBA confirm 50 | GDH-TPI counter-2 35
O=C(COC(=O)CCc1c[nH]c2ccccc12)Nc1ccccc1C(F)(F)F	none (no result: RecA splice inh)
CCOC(=O)CNS(=O)(=O)c1ccc2c3c(cccc13)C(=O)N2CC	FBA Mtb inh 59.1 | Mtb FBA confirm 46.0 | GDH-TPI counter-2 40.7
COC(=O)c1sccc1NC(=S)Nc1ccc(F)cc1F	FBA Mtb inh 69.9 | Mtb FBA confirm 79.2 | GDH-TPI counter-2 50.9
Cc1ccc(S(=O)(=O)Nc2ccc3cc([N+](=O)[O-])ccc3c2[N+](=O)[O-])cc1	none (no result: Rv3671c protease, UGM FP inh, Mtb betalactam, RecA splice inh)
COC(=O)Cc1c(C)c2ccc(OC3CCCCC3=O)c(C)c2oc1=O (stereo unspecified)	FBA Mtb inh 108.0 | Mtb FBA confirm inactive | GDH-TPI counter-2 17.0
CCOc1ccc(-c2nc(C#N)c(N3CCCCCC3)o2)cc1	FBA Mtb inh 100 | Mtb FBA confirm 46 | GDH-TPI counter-2 42
CC(C)c1ccc(C(=O)NNC(=O)C2C3CCC(C3)C2C(=O)O)cc1 (stereo unspecified)	none (no result: FBA Mtb inh, GDH-TPI counter-1)
COc1ccc(/C(C)=N/NC(=O)C2CC2)cc1	none
O=C(NN=C1CCCCC1)Nc1ccccc1Cl	none
CCc1c(C)c(C#N)c2[nH]c3ccccc3n2c1=S	FBA Mtb inh 30 | Mtb FBA confirm 64 | GDH-TPI counter-2 60
CC(=O)/C=C(\C)Nc1ccc(-c2cnc(-c3ccccc3)o2)cc1	FBA Mtb inh 90 | Mtb FBA confirm 91 | GDH-TPI counter-2 76
COc1ccc2oc(C(=O)NCCN3CCOCC3)c(C)c2c1OC	FBA Mtb inh 102 | Mtb FBA confirm active | GDH-TPI counter-2 186
CCOc1cc(/C=C2/NC(=O)NC2=O)cc([N+](=O)[O-])c1O	none
CCOC(=O)c1[nH]c2ccc(OC)cc2c1NC(=O)CCN1CCCC(C)C1 (stereo unspecified)	FBA Mtb inh 35 | Mtb FBA confirm active | GDH-TPI counter-2 active
CS(=O)(=O)N(CC(=O)N/N=C/c1cccc2c1OCCO2)c1ccccc1Br	none
